For experiment [1], the system named is Aerobactin synthetase IucA (Klebsiella pneumoniae). As to the kind of experiment: IucA aerobactin synthetase inhibitors, biochemical, Tocris library, absorbance (AID 1345561).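 Further: 100% = enzyme without compound and 0% = no enzyme.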 The note with it: purified IucA enzyme assay, absorbance (OD) read-out; stronger effect = lower value;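 tested at 8 µM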.
Experiment [2] is described as follows: sensitizers of A549 cells to miR-34 induction, primary screen, imaging, A549 dox-inducible miR-34, nuclei and caspase counts (AID 1347080;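 active means compounds whose cell count with miR-34 switched on is under 0.7 times the count with it off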). The note with it: A549 miR-34 inducible, Hoechst nuclei count, 48 h.
The nature of experiment [3]: viability rescue of complex I mutant cybrids, primary screen, cell-based, galactose medium, ATP luminescence (AID 1645843;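 active means z-score of at least 1.8 in each of two replicates, scored against plate mean and spread of sample wells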;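 further: positive z means more ATP and so rescue of galactose-driven cybrid death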). The note with it: complex I mutant cybrid cells, 72 h, stronger effect = higher value.
Setting [4] is: stronger effect = lower value, cell number ratio, induced over uninduced.
The mark [5] stands for this setting: measured here: relative caspase fold change +Dox/-Dox.
[6] abbreviates: measured here: total cells with miR-34 induction, stronger effect = lower value.
Where [7] appears, read: measured here: total cells without miR-34 induction.

The source made the active and inactive calls. Unless noted, how the calls were made is not given here.

The source of these data is PubChem BioAssay.

For the compound `C1CC[C@H]2[N]=[Pt]=[N][C@@H]2C1.O=C(O)C(=O)O`, in experiment [1], the remaining activity is 86.1% (inactive). Also, the values for the fold change in experiment [2] (setting [4]) and in experiment [2] (setting [5]) were 0.928 (inactive) and 1.09, respectively. The cell count stood at 4040 in experiment [2] (setting [6]) and 4350 in experiment [2] (setting [7]). Moreover, in experiment [3], the z-score is 3.04 (active).

Consider `O[C@H](CNC[C@@H](O)[C@H]1CCc2cc(F)ccc2O1)[C@@H]1CCc2cc(F)ccc2O1`, for which the remaining activity in experiment [1] is 101% (inactive). In addition, the fold change in experiment [2] (setting [4]) was 1.03 (inactive); in experiment [2] (setting [5]) it was 0.967. The values for the cell count in experiment [2] (setting [6]) and in experiment [2] (setting [7]) were 3230 and 3140, respectively. Besides, the z-score in experiment [3] was -0.5 (inactive).

Regarding `CCc1cc(C2NNC(C)C2c2ccc3c(c2)OCCO3)c(O)cc1O` (stereo not given), in experiment [1], the remaining activity is 92.2% (inactive). The fold change in experiment [2] (setting [4]) is 1.01 (inactive); in experiment [2] (setting [5]), 1.27. For the same compound, the cell count in experiment [2] (setting [6]) stood at 4520; in experiment [2] (setting [7]) it was 4490. The z-score in experiment [3] was 0.625 (inactive).

Consider `NC(C(=O)O)c1nn[nH]n1` (stereo not given), for which, in experiment [1], the remaining activity is 102% (inactive). The fold change in experiment [2] (setting [4]) is 1.01 (inactive); in experiment [2] (setting [5]) it was 0.805. In addition, the cell count in experiment [2] (setting [6]) worked out at 9500; in experiment [2] (setting [7]), 9360. Besides, the z-score in experiment [3] was -0.46 (inactive).

On to `C[C@]12CC[C@@H]3c4ccc(O)cc4C[C@@H](CCCCCCCCCS(=O)CCCC(F)(F)C(F)(F)F)C3[C@@H]1CC[C@@H]2O` (stereo not given in full), for which the remaining activity in experiment [1] is 117% (inactive). Also, the fold change was 0.929 (inactive) in experiment [2] (setting [4]) and 0.852 in experiment [2] (setting [5]). Further, the values for the cell count in experiment [2] (setting [6]) and in experiment [2] (setting [7]) were 6320 and 6800, respectively. Also, the z-score in experiment [3] was 0.9 (inactive).

As for `O=c1[nH]c2cc(Cl)ccc2c(O)c1-c1cccc(Oc2ccccc2)c1`, the remaining activity in experiment [1] was 103% (inactive). The fold change was 0.963 (inactive) in experiment [2] (setting [4]) and 0.827 in experiment [2] (setting [5]). For the same compound, the cell count in experiment [2] (setting [6]) amounted to 8760; in experiment [2] (setting [7]), 9100. In addition, the z-score in experiment [3] is 0.335 (inactive).

On to `COc1cc2c(cc1OC)-c1cc3nc4ccccc4nc3n1C(C)(C)C2`, for which, in experiment [1], the remaining activity was 119% (inactive). Besides, the fold change in experiment [2] (setting [4]) is 1.11 (inactive); in experiment [2] (setting [5]), 0.782. For the same compound, the cell count in experiment [2] (setting [6]) stood at 4000; in experiment [2] (setting [7]), 3590. In addition, in experiment [3], the z-score was -0.79 (inactive).

Consider `CCCc1c(OCCCOc2ccc(OCC(=O)O)cc2)ccc(CC=O)c1O`, for which, in experiment [1], the remaining activity is 117% (inactive). Moreover, the figures for the fold change in experiment [2] (setting [4]) and in experiment [2] (setting [5]) were 0.911 (inactive) and 0.927, respectively. Moreover, the cell count in experiment [2] (setting [6]) was determined as 9560; in experiment [2] (setting [7]), 10500. Also, the z-score in experiment [3] is 1.5 (inactive).

For `Cc1cc(C)c(S(=O)(=O)Nc2cccc(C(F)(F)F)c2)c(C)c1`, the remaining activity in experiment [1] is 107% (inactive). The fold change in experiment [2] (setting [4]) is 0.995 (inactive); in experiment [2] (setting [5]), 0.922. For the same compound, the cell count in experiment [2] (setting [6]) is 5690; in experiment [2] (setting [7]), 5720. Also, in experiment [3], the z-score is -0.605 (inactive).

As to `O=c1nc2ccccc2c2n1CC(CN1CCN(c3ccccc3)CC1)N2` (stereo not given), the remaining activity in experiment [1] was 100% (inactive). Further, the results for the fold change in experiment [2] (setting [4]) and in experiment [2] (setting [5]) were 0.869 (inactive) and 0.649, respectively. For the same compound, the values for the cell count in experiment [2] (setting [6]) and in experiment [2] (setting [7]) were 9300 and 10700, respectively. The z-score in experiment [3] is -0.605 (inactive).

Consider `CC(C)NCCN(C(C)C)S(=O)(=O)c1ccc(Cl)cc1Cl`, for which the remaining activity in experiment [1] was 113% (inactive). The fold change in experiment [2] (setting [4]) is 0.946 (inactive); in experiment [2] (setting [5]), 1.35. In addition, the cell count in experiment [2] (setting [6]) is 9040; in experiment [2] (setting [7]), 9560. Moreover, the z-score in experiment [3] is -0.215 (inactive).

As to `O=C(N/N=C/c1ccccc1O)c1ccccc1O`, the remaining activity in experiment [1] is 106% (inactive). For the same compound, the fold change in experiment [2] (setting [4]) was 0.984 (inactive); in experiment [2] (setting [5]), 1.5. The figures for the cell count in experiment [2] (setting [6]) and in experiment [2] (setting [7]) were 4010 and 4070, respectively. Also, the z-score in experiment [3] is -0.59 (inactive).

On to `CSc1ccc([C@H]2CN3CCC[C@H]3c3ccccc32)cc1`, for which the remaining activity in experiment [1] was 123% (inactive). Moreover, the figures for the fold change in experiment [2] (setting [4]) and in experiment [2] (setting [5]) were 0.927 (inactive) and 1.33, respectively. Besides, the cell count stood at 7680 in experiment [2] (setting [6]) and 8280 in experiment [2] (setting [7]). The z-score in experiment [3] is -0.51 (inactive).

Take `Nc1ncnc2c1nc(Br)n2[C@@H]1O[C@@H]2COP(=O)(O)O[C@H]2[C@H]1O`: the remaining activity in experiment [1] is 114% (inactive). The fold change in experiment [2] (setting [4]) was 0.96 (inactive); in experiment [2] (setting [5]), 0.834. The cell count in experiment [2] (setting [6]) was found to be 8030; in experiment [2] (setting [7]), 8360. The z-score in experiment [3] was -0.015 (inactive).

Regarding `NCCCCCCCCCCNS(=O)(=O)c1cccc2c(Cl)cccc12`, the remaining activity in experiment [1] is 98.7% (inactive). For the same compound, the values for the fold change in experiment [2] (setting [4]) and in experiment [2] (setting [5]) were 0.827 (inactive) and 0.835, respectively. Further, the results for the cell count in experiment [2] (setting [6]) and in experiment [2] (setting [7]) were 5900 and 7130, respectively. Also, in experiment [3], the z-score is -1.11 (inactive).
